# Measurements as given in the supplement of paper PMC6555819.
# Assays:
# Experiment in all cases: PBM binding z-score (relative to random genomic background probes); higher = stronger binding; sequences stand for … in GC…GCGATTGACAGCGTAGAATGAAGG
# [1] = system: FXR:RXRa (NR concentration 270 nM, RXRa partner concentration 90 nM)
# In short: (§1)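 Custom Agilent 4×180K protein-binding microarrays carried double-stranded probes, each with a 34-nt variable region. These regions held direct-repeat seeds, single-nucleotide variants, half-site ablations and random human genomic background sequences. Ligand-free nuclear receptor dimers were incubated on the arrays for 1 h, antibodies against each partner (one per run) detected binding, and scanned fluorescence was regression-normalized. Binding z-scores take the random background probes as reference.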
# [2] = system: LXRa:RXRa (NR concentration 270 nM, RXRa partner concentration 90 nM)
# In short: as §1
# [3] = system: LXRa homodimer (NR concentration 270 nM)
# In short: as §1
# [4] = system: LXRb:RXRa (NR concentration 270 nM, RXRa partner concentration 90 nM)
# In short: as §1
# [5] = system: LXRb homodimer (NR concentration 270 nM)
# In short: as §1
# [6] = system: PPARa:RXRa (NR concentration 270 nM, RXRa partner concentration 90 nM)
# In short: as §1
# [7] = system: PPARg:RXRa (NR concentration 180 nM, RXRa partner concentration 90 nM)
# In short: as §1
# [8] = system: PPARg:RXRa 270nM:90nM, anti-RXR (NR concentration 270 nM, RXRa partner concentration 90 nM)
# In short: as §1
# [9] = system: PPARg:RXRa 30nM:10nM, anti-RXR (NR concentration 30 nM, RXRa partner concentration 10 nM)
# In short: as §1
# [10] = system: PPARg:RXRa 90nM:30nM, anti-RXR (NR concentration 90 nM, RXRa partner concentration 30 nM)
# In short: as §1
# [11] = system: PPARg:RXRa DBDmut IVT, anti-RXR (DBD mutation: RXRa K156A/R161A, NR concentration 270 nM, RXRa partner concentration 90 nM)
# In short: as §1
# [12] = system: PPARg:RXRa IVT, anti-PPARg (NR concentration 270 nM, RXRa partner concentration 90 nM)
# In short: as §1
# [13] = system: PPARg DBDmut:RXRa IVT, anti-PPARg (DBD mutation: PPARg1 K132A/R137A, NR concentration 270 nM, RXRa partner concentration 90 nM)
# In short: as §1
# [14] = system: PPARg DBDmut IVT, anti-PPARg (DBD mutation: PPARg1 K132A/R137A, NR concentration 270 nM)
# In short: as §1
# [15] = system: PPARg homodimer (NR concentration 180 nM)
# In short: as §1
# [16] = system: PXR:RXRa (NR concentration 270 nM, RXRa partner concentration 90 nM)
# In short: as §1
# [17] = system: PXR homodimer (NR concentration 270 nM)
# In short: as §1
# [18] = system: RARa:RXR (NR concentration 270 nM, RXRa partner concentration 90 nM)
# In short: as §1
# [19] = system: RARa homodimer (NR concentration 270 nM)
# In short: as §1
Sequence,PBM binding z-score [1],PBM binding z-score [2],PBM binding z-score [3],PBM binding z-score [4],PBM binding z-score [5],PBM binding z-score [6],PBM binding z-score [7],PBM binding z-score [8],PBM binding z-score [9],PBM binding z-score [10],PBM binding z-score [11],PBM binding z-score [12],PBM binding z-score [13],PBM binding z-score [14],PBM binding z-score [15],PBM binding z-score [16],PBM binding z-score [17],PBM binding z-score [18],PBM binding z-score [19]
CGTCCAAGGGCAGCAGGTCAGTGAAAGCGACGTG,0.137,-0.0372,-0.847,-0.105,-1.37,0.938,0.305,0.501,-0.617,-0.019,0.8,0.701,-0.933,-1.17,0.592,0.274,-0.825,0.723,-0.64
CAAACTAGGTCACAGAGGTCAACGTCCGTGCGTA,7.51,6.49,6.37,5.93,1.62,6.75,10.3,8.36,6.69,8.46,8.84,9.29,4.63,5.15,4.43,6.82,8.28,7.23,2.74
CGTCGGAGGACAGAAGGTCAGAGCTGTCCGCTTT,1.32,1.68,0.0253,1.19,-1.11,1.85,-0.101,1.07,-0.708,0.0661,0.0146,0.25,-1.84,-2.14,1.33,1.48,-0.228,1.84,0.257
CCTACTGGGCGAAGGTCATTGATCAGTCAAAGCA,2.76,2.99,0.677,2.83,-0.515,3.86,3.62,4.54,2.12,4.26,0.342,2.33,-1.21,-0.935,2.36,3.04,0.36,3.75,-0.327
ATTTGTAGGTTATCGGGTCATTCAGTTTGCGCAT,3.62,4.05,3.03,3.67,2.31,4.47,6.03,5.66,2.93,5.14,6.74,6.84,2.14,2.88,3.32,4.01,6.61,3.9,2.71
TAGCCTAGGACATGCGGGCCAGTATAGTGTCGGC,-0.531,-0.882,-1.1,-1.16,-1.2,-0.741,0.232,-0.867,-0.747,-0.931,-0.985,-0.448,-1.11,-0.53,-1.04,-0.867,-0.905,-0.797,-0.552
CTCGAAAGGTCGGTTGAGGTGACTATACGGATAA,3.63,1.84,-0.14,1.58,0.0463,2.63,0.621,1.11,0.252,0.639,0.163,1.15,0.145,0.106,0.89,3.61,0.00293,2.11,0.415
GCTGCTAGGTAAGGTTGGTCAGCTAACGGGTACG,-0.225,-0.495,-0.455,-0.746,-0.795,-0.411,-0.199,-0.51,-0.761,-0.734,0.515,0.0144,-1.12,-0.451,-0.00134,-0.363,-0.442,-0.608,-0.745
CCTACTGGGCCAAAAATGTCATTGATGCCGATAA,-0.451,-0.771,-0.332,-0.343,-0.655,0.13,0.537,0.911,-0.0652,0.391,2.92,2.47,-0.355,-0.43,-0.472,-0.383,-0.24,-0.612,0.0407
CGAACTAGGTCAGAACAGTACAGTGAAGGATGAT,1.08,0.839,0.06,0.623,-0.447,2.86,5.05,4.39,1.99,3.68,7.19,7.31,2.36,3.58,1.14,0.921,0.234,0.873,0.291
CGTGCAAGGTCAGAGAGGTCAGTGAATGCCGAGT,6.42,5.22,3.35,4.61,0.199,5.16,3.9,4.62,1.19,3.09,2.79,3.68,0.231,-0.338,2.85,6.05,11.2,5.42,0.698
CGAACTAGGACATCCAGGACAGTGAATACATTGA,0.00191,-0.483,0.0183,-0.213,-0.407,0.451,1.35,0.774,0.322,0.462,5.1,4.07,0.493,0.652,0.302,-0.363,0.206,0.00684,0.136
GCTGCTAGGTCAGGTTGGTCAACTAACGGGTACG,1.14,0.685,-0.134,0.695,-0.424,1.46,0.577,0.833,-0.708,0.0771,3.05,2.52,-0.717,-0.77,0.891,0.217,-0.382,0.842,-0.0438
TTACGAAGGTGAAAGGTCGTTGATGCACGCCTTG,3.43,3.33,0.283,2.75,-0.598,5.25,8.12,7.35,6.74,8.17,2.05,4.53,0.416,0.212,1.39,3.77,0.289,5.13,0.203
ATCTCTAGGTAAAGTTCAGCGAAAGATCGATAGA,1.69,2.33,1.67,1.65,0.72,2.81,3.77,4.78,2.56,4.27,2.11,2.5,1.45,1.53,1.49,2.29,1.48,2.06,0.708
